Among all 96,000 compounds or so, about 20,000 (21%) were called active. Not all results are given here. A number with no mark means an inactive call.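 How the source made its calls: active means CYP2C19 inhibition above a set limit at 5 µM in the primary screen (cut at about 50% in these data); inactive means the rest.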

Inhibition data for 100 molecules are collected here from PubChem BioAssay AID778 (Sanford-Burnham Center for Chemical Genomics, 2007).

In this test the target is Cytochrome P450 2C19 (Homo sapiens) (UniProt P33261). In words: blockers of cytochrome P450 2C19 activity – biochemical, luminescence, ADME assay, primary screen (AID 778).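 Further: plate controls were negative control wells for no effect and 2.5 mM tranylcypromine positive control for full effect.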 The conditions noted are these: CYP2C19 Supersomes, luciferin-H EGE luminescence, 30 min; at 5 µM; stronger effect = higher value.
Chain of Cytochrome P450 2C19 (Homo sapiens) (P33261 whole entry, looked up): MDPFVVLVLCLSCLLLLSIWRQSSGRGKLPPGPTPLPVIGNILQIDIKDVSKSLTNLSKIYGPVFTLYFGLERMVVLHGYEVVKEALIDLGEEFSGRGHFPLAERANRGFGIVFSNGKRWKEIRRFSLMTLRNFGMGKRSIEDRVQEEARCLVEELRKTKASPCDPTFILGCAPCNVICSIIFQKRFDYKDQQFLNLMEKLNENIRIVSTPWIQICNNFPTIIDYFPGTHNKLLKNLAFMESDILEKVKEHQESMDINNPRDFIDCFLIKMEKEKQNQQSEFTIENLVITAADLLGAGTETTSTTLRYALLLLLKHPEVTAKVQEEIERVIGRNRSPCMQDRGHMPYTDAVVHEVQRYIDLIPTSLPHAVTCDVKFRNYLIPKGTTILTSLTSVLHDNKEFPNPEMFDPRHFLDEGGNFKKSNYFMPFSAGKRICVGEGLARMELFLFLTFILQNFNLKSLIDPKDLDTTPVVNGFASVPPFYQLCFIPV
One may read the inhibition as the drop in the measured response relative to a control, in per cent. With `Cc1ccc(C(C(=O)NC2CCCC2)N(Cc2ccco2)C(=O)CCC(=O)Nc2ccccn2)cc1` (stereo not given), the inhibition is 10.6%. On to `Nn1c(SCC(=O)NC(=O)NC2CCCC2)nnc1-c1ccccc1F`, for which the inhibition is 27.9%.

Regarding `Cc1ccc(NC(=S)N/N=C2/CCCc3c(C)cc(C)cc32)cc1`, the inhibition was -4.5%.

Consider `COCCCNC(NC(=O)c1ccc(C)cc1)C(Cl)(Cl)Cl` (stereo not given), for which the inhibition was 24.3%. To `C=CCNc1nnc(C)c2ccccc12` belongs -10.2%; to `CCOC(=O)CSc1nccc(N(C)C)c1C#N`, 25.5%; to `CN1CCN(c2nc3c(c(=O)[nH]c(=O)n3C)n2Cc2cccc3ccccc23)CC1`, 1.2%.

In the case of `OC(c1ccccc1)c1nccn1Cc1ccccc1` (stereo not given), the inhibition is 81.9% (active). To `O=C1CCCCC(=O)c2ccccc2N1` belongs 12.2%; to `CCOC(=O)CCCNC(=O)CN1C(=O)NC(CCc2ccccc2)C1=O` (stereo not given), -2.6%; to `O=C(Nc1ccc(Cl)cc1)c1cc2nc(C3CC3)cc(C(F)(F)F)n2n1`, -6.4%.

With `COc1ccc(C(=O)N2CCC(C(=O)Nc3cccc(C)c3)CC2)cc1OC`, the inhibition is -3.6%. Take `CCc1ccccc1NC(=O)CN(C)S(=O)(=O)c1ccc2c(c1)c(=O)n(C)c(=O)n2C`: the inhibition was 7.1%. For the molecule `CCCC(C(=O)NCc1ccco1)N(C(=O)CNS(=O)(=O)c1ccccc1)C1CCCC1` (stereo not given), the inhibition was 78.3% (active).

Regarding `C(=C\c1ccccc1)/CSc1nnc(-c2cccnc2)n1Cc1ccco1`, the inhibition was 72.6% (active). In the case of `Cc1nn(-c2ccccc2)c(CC(C)(C)C(=O)O)c1C(=O)O`, the inhibition is 7.2%. Take `c1ccc(CSc2nnc(-c3ccco3)c(-c3ccco3)n2)cc1`: the inhibition is 44.4%. To `OCCNc1nc2ccccc2[nH]1` belongs -4.7%; to `Cc1cc([N+](=O)[O-])c(-c2ccc(/C=N/n3cnnc3)o2)cc1Cl`, 63.7% (active); to `CCOC(=O)c1c(NC(=O)CSc2nnc(Cc3csc(N)n3)n2C)sc(C)c1C`, 16.5%. With `COC(=O)c1ccc(CN(c2ccccc2OC)S(=O)(=O)c2cccs2)o1`, the inhibition is 98.5% (active). Consider `O=C(CSc1ncnc2c1cnn2CCc1ccccc1)Nc1ccc(F)cc1`, for which the inhibition is 7.1%.

In the case of `COc1cc(C(=O)Nc2nccs2)cc(OC)c1OC`, the inhibition is 17.9%. To `C=CCNC(=O)CSc1nc2sc(C)c(C)c2c(=O)[nH]1` belongs 14.3%; to `C=CCNc1nnc(SCC(=O)N2CCCCC2)c2ccccc12`, 50.6% (active); to `O=c1oc2cc(O)ccc2cc1-c1ccc(F)cc1`, 32.1%. `Cc1nnc(SCCCn2c(N3CCCCC3)nc3c2c(=O)[nH]c(=O)n3C)s1`: the inhibition is 22.6%. Turning to `COc1ccc(C2C(C(C)=O)=C(O)C(=O)N2c2nccs2)cc1` (stereo not given), the inhibition was -17%.

In the case of `CCCS(=O)(=O)C(=C1Nc2ccccc2N1)S(=O)(=O)CCC`, the inhibition was 8.6%.

On to `CCCCCCC(=O)Nc1nc(C)c(-c2csc(Nc3cc(Cl)ccc3OC)n2)s1`, for which the inhibition was -7.7%. With `CC1(C)N=C(c2ccccn2)C(C)(C)N1O`, the inhibition was 29.9%.

`COc1cc2[nH]c(=S)n(Cc3ccc(C)o3)c(=O)c2cc1OC`: the inhibition is -7.9%. Turning to `OC(COc1ccccc1)Cn1cc(Br)cn1` (stereo not given), the inhibition was 54.1% (active). Under `COc1ccccc1Cc1nc(-c2ccc(C)cc2)no1` stands 35.6%; under `Cn1c(-c2ccco2)nc2cc3ccccc3cc21`, 53.3% (active); under `CCOC(=O)c1c(NC(=O)CSc2nnc(CN3CCOCC3)n2C)sc2c1CCCC2`, 48.7%.

With `O=C(CSc1nnc2ccccn12)c1ccccc1`, the inhibition is 13.9%. Under `Cc1ccc(-c2csc(-c3c[nH]c4ccccc34)n2)cc1` stands -2.4%; under `O=C(CNCCO)NC12CC3CC(CC(C3)C1)C2`, 0.8%; under `O=C(O)C1CCN(C(=O)OCc2ccccc2)CC1`, 31.9%.

Turning to `CCOc1cccc(C(=O)Nc2cccnc2)c1`, the inhibition was -3.6%. Under `O=c1c2c(nc3n1CCCCC3)sc1c(O)cccc12` stands 72.2% (active). Turning to `COc1ccc(-n2c(C)nc3c(cnn3-c3ccccc3)c2=O)cc1`, the inhibition is 14.9%.

On to `CN(c1ccc(C(=O)NCc2ccccn2)cc1)S(C)(=O)=O`, for which the inhibition is 14.5%. `CCOC(=O)Cc1csc(NC(=O)C(C)(C)C)n1`: the inhibition is 15.4%. Under `Cc1cccc(Nc2ccccc2C(=O)NCc2ccco2)c1C` stands 22.7%.

On to `CCC(C)NC(=O)C1CCC(=O)N1Cc1ccc(C)cc1` (stereo not given), for which the inhibition is 28.1%. Consider `Cc1c(C(=O)Nc2ccccc2Cl)oc2ccc(S(=O)(=O)N3CCC4(CC3)OCCO4)cc12`, for which the inhibition is 7.5%. To `Cc1cccc(C(=O)Nc2ccc(CC(=O)O)cc2)c1` belongs -0.6%. `CC(=O)NS(=O)(=O)c1ccc(NC(=O)/C=C/c2ccccc2Cl)cc1`: the inhibition is 4%. Regarding `Cc1ccc(C)c2[nH]c(=O)c(CCNC(=O)CC(C)C)cc12`, the inhibition was 29.7%.

For the molecule `CCOC(=O)c1ccc(N2C(=O)CC(N(C)Cc3ccccc3)C2=O)cc1` (stereo not given), the inhibition was -4%. As to `Cc1ccc(S(=O)(=O)Nc2ccc3ncccc3c2)cc1`, the inhibition is 89.8% (active). Under `Cc1noc(NS(=O)(=O)c2ccc(NC(=O)C34CCC(CC3)C4)cc2)c1C` stands -12.3%; under `N#Cc1c(/N=C/N2CCCC2)oc(-c2ccccc2)c1-c1ccccc1`, 45.7%. To `Cn1c(=O)[nH]c(=O)c2c1nc(N(CCO)Cc1ccccc1)n2Cc1ccccc1Cl` belongs 9.3%; to `COC(=O)c1ccc(C2C3=C(Nc4nnnn42)c2ccccc2OC3)cc1` (stereo not given), 98.9% (active). To `CCN(CC)Cc1csc2ccc(Br)cc12` belongs 5.2%; to `Cc1cc2cc(CNC(=O)c3cccs3)ccc2[nH]1`, 86.8% (active).

For the molecule `Cn1sc(NC(=O)c2ccccc2)nc1=O`, the inhibition is 0.2%.

Take `CCOc1ccc(-c2nnc(-c3ccco3)o2)cc1`: the inhibition is 19%. To `CCOC(=O)/C(=C\c1ccc([N+](=O)[O-])cc1)C(=O)c1cc(C(C)=O)c(Nc2ccccc2)s1` belongs 62.8% (active). To `O=C(COc1ccc2oc3c(c2c1)CCCC3)Nc1ccccn1` belongs 21.2%. With `O=C(NCCCN1CCOCC1)c1cc2c(s1)CCC2`, the inhibition was 52.8% (active). As to `Cc1cc(C)c2c(n1)nn1c(-n3ccnc3)cc(C)nc21`, the inhibition was 4.7%. As to `Cc1cc(NC(=O)c2cccc(N3C(=O)CCC3=O)c2)no1`, the inhibition is 3%.

On to `COc1ccc2[nH]c3ccc(OC)cc3c2c1`, for which the inhibition is 29.9%. Take `CCc1cc2c(N3CCN(c4nnc(CC)s4)CC3)ncnc2s1`: the inhibition is 52.3% (active).

On to `Fc1cnc(N2CCOCC2)nc1NCc1ccccc1`, for which the inhibition was 46.1%. As for `Cc1nn2c(c1-c1ccccc1)N=C(c1ccco1)CC2c1ccccc1` (stereo not given), the inhibition was 66.2% (active). Under `CCOC(=O)c1ccc(NC(=O)CSc2nnc(COc3ccccc3OC)n2C)cc1` stands 38.9%; under `CC(C)(C)NC(=O)COc1ccc(CNc2ccc3[nH]c(=O)[nH]c3c2)cc1`, 11.8%; under `C=C(C)COc1ccc(-c2n[nH]c(C)c2-c2ccccc2OC)c(O)c1`, 43.5%. Turning to `CCOCCCNC(=O)C(NC(=O)c1ccc(=O)[nH]c1)c1ccc(C)cc1` (stereo not given), the inhibition is 5.2%. To `Cn1cc(S(=O)(=O)N2CCN(c3ccc(F)cc3)CC2)c(=O)n(C)c1=O` belongs 26.4%; to `CCOc1ccc(NC(=O)CCS(=O)(=O)c2ccc3c(c2)CCCN3C(=O)CC)cc1`, 3.3%. To `CCCCNC(=O)CSc1nnc(-c2ccco2)n1C` belongs 20%. For `O=C(Cn1nnc(-c2ccccc2)n1)NCc1ccc2c(c1)OCO2`, the inhibition is 25.4%. As for `O=C(c1cccnc1NCc1ccccc1)N1CCOCC1`, the inhibition was 5.8%. Regarding `O=C(CSc1nnc(-c2ccc(NS(=O)(=O)c3ccccc3)cc2)o1)NCC1CCCO1` (stereo not given), the inhibition was 46.1%.

As for `Cc1nnc(SCC(=O)NC(=O)NC2CCCC2)n1N`, the inhibition was 3.5%. On to `Cc1cccc(N(CC(O)CN(C)C)S(=O)(=O)c2ccccc2)c1` (stereo not given), for which the inhibition was -5.2%. As for `CCOc1ccc(-c2nnn(CC(=O)N3CCN(c4ccc(F)cc4)CC3)n2)cc1OCC`, the inhibition was 18.2%. In the case of `Fc1ccc(-c2ccc(-c3nn4c(-c5ccco5)nnc4s3)o2)cc1`, the inhibition is 47.8%.

Take `O=C(COC(=O)CCC(=O)c1cccs1)NCc1ccco1`: the inhibition was 5.2%. `CCCCn1c(SCc2ncc(-c3ccccc3)o2)nc2cc(S(N)(=O)=O)ccc21`: the inhibition is 25%. To `CC(C)(CNCC(O)c1ccccc1)N1CCOCC1` (stereo not given) belongs -1.1%. To `COCCNC(=O)CN(C(=O)CCC(=O)Nc1cc(C)on1)c1ccc(C)cc1C` belongs 11.8%. To `CCOc1ccc(S(=O)(=O)Nc2nc3cc(OC)ccc3s2)cc1` belongs 16.3%; to `COC(=O)c1ccc(C(=O)OC)c(NC(=S)N2CCCCC2)c1`, 16.7%.

Take `CC(=O)Nc1ccc(S(=O)(=O)N2CCC(N(C)CCC(C)C)CC2)cc1`: the inhibition is 2.5%. As to `Cc1ccc(C(=O)N(CN2CCCC2=O)c2ccc(F)cc2)cc1`, the inhibition was -14.3%. To `O=C(Cn1nc(Cc2cccnc2)c2ccccc2c1=O)NCC1COc2ccccc2O1` (stereo not given) belongs 36.1%; to `CCC1=C(C(=O)OC)C(c2cc(OC)ccc2OC)C(C#N)=C(N)O1` (stereo not given), 54.8% (active). Under `CCC(=O)c1ccc(OCC(O)CN2CC(C)OC(C)C2)cc1` (stereo not given) stands 39.4%; under `CCC(=O)NNc1cc(=O)c2c(=O)n(C)c(=O)n(C)c2[nH]1`, 11.1%; under `CCn1c(C)nc2cc(C(=O)NNS(=O)(=O)c3ccc(C)cc3C)ccc21`, 1.5%. For `O=C(C1=C(O)C(=O)N(Cc2ccccc2)C1c1ccco1)c1ccco1` (stereo not given), the inhibition is -22.3%.

In the case of `Cc1cccc(NC(=S)Nc2ccc(Br)cc2)c1`, the inhibition was 66.8% (active).

Regarding `COC(=O)c1c(CCl)noc1C(=O)NC(C)C`, the inhibition was 10.5%.
